In PubChem BioAssay:
Activity calls are given as the source filed them.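 Rule for the calls, unless noted: active = NADPH fluorescence slope more negative than the mean of all samples by about 3 SD, 99.7% confidence; inactive = the rest.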

Tests used:
[1] = inhibitors of TNFa-induced NFkB p65 translocation, primary screen, imaging, HUVEC, MLSMR starter and 10KST1 sets (AID 438;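 active = inhibition above 20% together with a positive visual image hit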;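 note: compound added about 3h40 before a 20 min TNFalpha stimulation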;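 for inhibition: signal is the nuclear over cytoplasmic p65 intensity ratio per well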); conditions: HUVEC TNFa-induced p65 nuclear translocation; cell count: measured here: nuclei count (cytotoxicity indicator), at 2.08 µM; inhibition: at 2 µM, stronger effect = higher value, 0% TNFa-plus-vehicle, 100% no-TNFa wells
[2] = reduction of polyQ htt aggregates in cells – imaging, exon1htt(103Q)mCFP cells, high-content imaging, primary screen (AID 483;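 active = visual image review flags a hit and inhibition of aggregation exceeds 20%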;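 note: compound exposure lasted 3 days before fixation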;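 for nuclei count: percent of the per-plate median nuclei count of sample wells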); conditions: exon1htt(103Q)mCFP cell line, aggregate imaging, at 2 µM; inhibition of aggregation: stronger effect = higher value; nuclei count: measured here: cell count, toxicity
[3] = endothelial E-selectin expression blockers – imaging, HUVEC, immunofluorescence, MLSMR starter and 10KST1 sets, primary screen (AID 487;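 active = visually confirmed hit in the image check and inhibition above 20%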;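 for inhibition: signal is fraction of cell area covered by stained E-selectin grains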;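 for nuclei count: 100% = median nuclei count of all wells on the same plate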); conditions: HUVEC TNFalpha-induced E-selectin immunofluorescence imaging, at 2 µM; inhibition: stronger effect = higher value; nuclei count: measured here: cell number, toxicity
[4] = target: Voltage-gated potassium channel subunit beta-2 (Rattus norvegicus) (UniProt P62483); assay: inhibitors of rat Kvbeta2 reductase activity – biochemical, NADPH fluorescence, primary screen (AID 622;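 active = fluorescence slope higher than the sample average by over 3 SD, cut at about -0.22 in these data, passing the limit was not always enough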;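 note: slope of raw intensity against log time taken from 70 to 1610 s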); conditions: recombinant KvBeta, 4-cyanobenzaldehyde reduction, at 10 µM, stronger effect = higher value
[5] = target: Voltage-gated potassium channel subunit beta-2 (Rattus norvegicus) (UniProt P62483); assay: enhancers of rat Kvbeta2 NADPH turnover – biochemical, NADPH fluorescence, primary screen (AID 623); conditions: Recombinant KvBeta, NADPH fluorescence decrease slope, 10 min; at 10 µM; stronger effect = lower value;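 note: fluorescence intensity change per second fitted from 20 to 320 s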
[6] = target: Alpha-2C adrenergic receptor (Homo sapiens) (UniProt P18825); assay: compounds altering alpha2C-coupled GIRK flux – cell-based, HEK293 alpha2C/GIRK1/2, thallium flux, primary screen (AID 624;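 active = fluorescence slope after compound addition differing from the mean of all screened samples at 99.7% confidence, in either direction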;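 note: slope of fluorescence ratio to pre-addition baseline per second over 15 to 24 s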); conditions: thallium flux BTC fluorescence, at 10 µM, actives lie on both sides
[7] = blockers of RIG-like receptor reporter activation – cell-based, Sendai virus stimulus, luciferase, 10K MLSCN set, TLR/RLR signaling modifier project, primary screen (AID 602276;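 active = inhibition at or above 50% at 10 µM; inactive = inhibition below 50%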;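 note: firefly luciferase from ISG56 promoter only with Renilla not read in this screen; 0% = Sendai virus plus DMSO and 100% = medium plus DMSO without virus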); conditions: HEK293 RL24 IRF3 luciferase reporter, at 10 µM, stronger effect = higher value
[8] = TLR3 IRF3 reporter activation blockers – cell-based, poly I:C stimulus, luciferase, 10K MLSCN set, primary screen (AID 602277;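 active = inhibition of the reporter signal at or above 50%; inactive = inhibition below 50%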); conditions: HEK293-TLR3 RL24 IRF3 luciferase reporter, at 10 µM, stronger effect = higher value

Voltage-gated potassium channel subunit beta-2 (Rattus norvegicus), sequence (P62483 whole entry, looked up): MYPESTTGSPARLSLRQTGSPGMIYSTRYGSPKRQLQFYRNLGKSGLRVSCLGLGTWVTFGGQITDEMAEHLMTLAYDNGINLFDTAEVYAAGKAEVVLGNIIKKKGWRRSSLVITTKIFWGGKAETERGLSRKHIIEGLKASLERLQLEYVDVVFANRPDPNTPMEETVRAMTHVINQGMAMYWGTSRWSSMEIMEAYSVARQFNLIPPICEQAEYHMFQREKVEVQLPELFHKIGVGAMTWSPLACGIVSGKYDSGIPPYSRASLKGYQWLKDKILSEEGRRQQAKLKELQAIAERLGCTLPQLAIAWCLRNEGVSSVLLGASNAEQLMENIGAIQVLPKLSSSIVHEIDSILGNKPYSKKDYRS
Alpha-2C adrenergic receptor (Homo sapiens), sequence (P18825 whole entry, looked up): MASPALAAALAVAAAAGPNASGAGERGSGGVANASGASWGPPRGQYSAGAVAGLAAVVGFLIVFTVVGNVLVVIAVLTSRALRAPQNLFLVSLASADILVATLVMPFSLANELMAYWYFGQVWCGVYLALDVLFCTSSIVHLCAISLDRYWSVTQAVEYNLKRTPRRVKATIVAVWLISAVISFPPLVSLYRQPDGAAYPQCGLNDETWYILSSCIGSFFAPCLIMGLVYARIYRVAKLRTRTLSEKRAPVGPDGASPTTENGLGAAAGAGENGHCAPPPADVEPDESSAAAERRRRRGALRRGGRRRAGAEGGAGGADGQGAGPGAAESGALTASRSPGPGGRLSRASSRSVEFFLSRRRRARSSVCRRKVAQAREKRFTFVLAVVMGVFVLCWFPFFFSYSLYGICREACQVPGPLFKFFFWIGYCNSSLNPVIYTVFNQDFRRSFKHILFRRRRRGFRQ

| SMILES | cell count [1] | inhibition [1] | inhibition of aggregation [2] | nuclei count [2] [%] | inhibition [3] | nuclei count [3] [%] | fluorescence slope [4] | NADPH fluorescence slope [5] | slope [6] | inhibition [7] | inhibition [8] |
| --- | --- | --- | --- | --- | --- | --- | --- | --- | --- | --- | --- |
| O=S(=O)(Nc1ccn(-c2ccccc2)n1)c1ccc(Br)cc1 | 395 | -1.6% (inactive) | 20.2% (inactive) | 98 | -35.6% (inactive) | 119 | -0.413 (inactive) | 0.000106 (inactive) | 0.00791 (inactive) | 10.7% (inactive) | 17.4% (inactive) |
| Cc1cc(C)c2c(n1)nn1c(C3CC3)cc(C(F)(F)F)nc21 | 631 | -2% (inactive) | 1.3% (inactive) | 92.2 | -11.4% (inactive) | 123 | -0.315 (inactive) | 2.7e-06 (inactive) | 0.00594 (inactive) | 8.22% (inactive) | 17.3% (inactive) |
| O=C(CCC(=O)c1cccs1)NCc1ccccc1 | 462 | -0.2% (inactive) | -5.4% (inactive) | 111 | -24.2% (inactive) | 132 | -0.622 (inactive) | -5.1e-06 (inactive) | 0.0103 (inactive) | -1.41% (inactive) | 1.97% (inactive) |
| CCOC(=O)CSc1nnc(Cn2c(=O)sc3ccccc32)n1C | 475 | -8.3% (inactive) | 20.2% (inactive) | 106 | -24.8% (inactive) | 114 | -0.576 (inactive) | -4.8e-05 (inactive) | 0.00614 (inactive) | 8.16% (inactive) | 33.4% (inactive) |
| CC(C)=CCCC(C)CN(C)CCc1ccccn1 (stereo not drawn) | 281 | -2.1% (inactive) | 27.8% (inactive) | 92.8 | -75.4% (inactive) | 108 | -0.448 (inactive) | -0.000147 (inactive) | 0.00676 (inactive) | -1.84% (inactive) | 20.8% (inactive) |
| COc1cccc(OCc2nc3ccccc3[nH]2)c1 | 596 | -4.8% (inactive) | 3.2% (inactive) | 102 | -75.3% (inactive) | 114 | -0.57 (inactive) | -9.8e-06 (inactive) | 0.0079 (inactive) | -67.8% (inactive) | -190% (inactive) |
| COc1cccc(/C=N/n2c(C)nc3ccccc32)c1OC | 431 | 0.5% (inactive) | 32.5% (active) | 84.3 | -27.6% (inactive) | 123 | -0.391 (inactive) | 3.2e-05 (inactive) | 0.00613 (inactive) | -7.57% (inactive) | -59.7% (inactive) |
| O=c1c(-c2ccc(Br)cc2)coc2c(CN3CCOCC3)c(O)ccc12 | 557 | -2.4% (inactive) | -1.6% (inactive) | 102 | -9.2% (inactive) | 118 | -0.0321 (active) | 3.3e-05 (inactive) | 0.00611 (inactive) | 2.64% (inactive) | -17.1% (inactive) |
| Cn1c(=O)c2nc(Cl)n(Cc3ccc(Cl)cc3Cl)c2n(C)c1=O | 719 | -22.4% (inactive) | 11.5% (inactive) | 89.6 | -7.8% (inactive) | 110 | -0.514 (inactive) | -4.5e-05 (inactive) | 0.00452 (inactive) | 21.4% (inactive) | 23.2% (inactive) |
| COC(=O)N1CC(c2ccccc2)CC1=O (stereo not drawn) | 639 | -0.6% (inactive) | -22.4% (inactive) | 119 | -61.9% (inactive) | 73 | -0.47 (inactive) | -0.000268 (inactive) | 0.00505 (inactive) | 7.79% (inactive) | 16.7% (inactive) |
| COC(=O)c1cc(-c2ccccc2)sc1NC(=O)c1cc(C)on1 | 365 | -2.2% (inactive) | -13.8% (inactive) | 104 | -21.2% (inactive) | 111 | -0.342 (inactive) | -1.3e-05 (inactive) | 0.00783 (inactive) | -14.9% (inactive) | -8.07% (inactive) |
| O=C(NCc1ccccc1)c1cc(-c2ccco2)on1 | 445 | -0.9% (inactive) | -0.2% (inactive) | 102 | -18.9% (inactive) | 103 | -0.506 (inactive) | -3.5e-05 (inactive) | 0.00556 (inactive) | -27.8% (inactive) | -74.9% (inactive) |
| Cc1cc(Cl)ccc1OCCCC(=O)NO | 375 | 0.8% (inactive) | -15% (inactive) | 65.5 | -31.4% (inactive) | 108 | -0.31 (inactive) | -1.1e-05 (inactive) | 0.00525 (inactive) | 9.52% (inactive) | -4.29% (inactive) |
| COCCCn1c(SCC(=O)Nc2cccc(C)n2)nnc1-c1ccco1 | 601 | -10.2% (inactive) | 21.7% (inactive) | 85.3 | 73.4% (inactive) | 64.2 | -0.612 (inactive) | -2.9e-05 (inactive) | 0.00331 (inactive) | 18.6% (inactive) | 16.6% (inactive) |
| Cc1ccc(-c2cc(C(=O)O)n[nH]2)o1 | 358 | 1% (inactive) | 3.3% (inactive) | 101 | -1.4% (inactive) | 97.7 | -0.612 (inactive) | 4.6e-05 (inactive) | 0.00603 (inactive) | 9.01% (inactive) | 14.9% (inactive) |
| Cc1csc(NC(=O)CCn2c(=O)oc3ccccc32)n1 | 502 | -20.3% (inactive) | -30.3% (inactive) | 79.1 | -6.4% (inactive) | 90.9 | -0.323 (inactive) | -4.9e-05 (inactive) | 0.00431 (inactive) | 4.3% (inactive) | -1.46% (inactive) |
| CCCN(CCC)S(=O)(=O)c1ccc(NS(C)(=O)=O)cc1 | 399 | 3.4% (inactive) | -3% (inactive) | 108 | -126% (inactive) | 107 | -0.391 (inactive) | 1e-05 (inactive) | 0.00362 (inactive) | 6.07% (inactive) | 12.8% (inactive) |
| O=C(NCc1ccco1)c1ccccc1Nc1ccc(F)cc1 | 575 | -7.2% (inactive) | 47.6% (active) | 67.1 | -30.4% (inactive) | 103 | -0.308 (inactive) | -5e-05 (inactive) | 0.00433 (inactive) | 5.52% (inactive) | -2.76% (inactive) |
| CCCCn1c(SCC(=O)Nc2cc(C)on2)nnc1-c1cccnc1 | 414 | -3.9% (inactive) | 1.7% (inactive) | 121 | -26.4% (inactive) | 123 | -0.00106 (inactive) | -3.1e-05 (inactive) | 0.00399 (inactive) | 11.3% (inactive) | 6.93% (inactive) |
| C/C=C/Cn1c(Br)nc2c1c(=O)[nH]c(=O)n2C | 650 | 10.6% (inactive) | -10.8% (inactive) | 73 | 20.1% (inactive) | 103 | -0.625 (inactive) | -4.7e-05 (inactive) | 0.00443 (inactive) | 15.1% (inactive) | 10.7% (inactive) |
| COc1ccc(CCNC(=O)CCN2C(=O)C3CC=CCC3C2=O)cc1OC (stereo not drawn) | 308 | -1.1% (inactive) | -8.1% (inactive) | 83.4 | -53.4% (inactive) | 103 | -0.605 (inactive) | -1.9e-06 (inactive) | 0.00675 (inactive) | 3.55% (inactive) | -2.15% (inactive) |
| CC(O)c1cc2c(cc1NC(=O)c1cnn3c1NC(c1ccco1)CC3C(F)(F)F)OCO2 (stereo not drawn) | 656 | 8.7% (inactive) | -12% (inactive) | 109 | -56.3% (inactive) | 98.9 | -0.583 (inactive) | 3.4e-05 (inactive) | 0.00628 (inactive) | 9.47% (inactive) | 20.2% (inactive) |
| COc1ccc(-c2ccc(-c3noc(-c4ccccc4OC)n3)c(OC)n2)cc1 | 294 | 16.9% (inactive) | -30.2% (inactive) | 86.6 | -1.9% (inactive) | 111 | -0.0455 (inactive) | -3.2e-06 (inactive) | 0.00463 (inactive) | -0.193% (inactive) | -36.2% (inactive) |
| Cc1noc(C)c1C(=O)Nc1ccc(Cl)cc1C(F)(F)F | 327 | -13.5% (inactive) | 1.7% (inactive) | 99.5 | -6% (inactive) | 102 | -0.625 (inactive) | -1e-05 (inactive) | 0.0031 (inactive) | 17.2% (inactive) | 18% (inactive) |
| COC(=O)CSc1cc(C)nc(NC(C)=O)n1 | 703 | 11% (inactive) | -16.4% (inactive) | 98.3 | -5.3% (inactive) | 110 | -0.586 (inactive) | -4.5e-05 (inactive) | 0.0055 (inactive) | 6.12% (inactive) | 17.7% (inactive) |
| CCC(C)NC(=O)C1c2cc(OC)c(OC)cc2C(=O)N(C)C1c1ccc(OC)cc1 (stereo not drawn) | 455 | -0.3% (inactive) | 7.3% (inactive) | 100 | 43.7% (inactive) | 52.6 | -0.539 (inactive) | -8.1e-06 (inactive) | 0.00537 (inactive) | -0.973% (inactive) | 2.51% (inactive) |
| CCOc1ccc(-c2nnc(SCC(=O)N3CCN(c4ccccc4)CC3)o2)cc1 | 672 | -8.6% (inactive) | 8.1% (inactive) | 101 | -59.7% (inactive) | 109 | -0.559 (inactive) | 2.1e-05 (inactive) | 0.0058 (inactive) | 2.37% (inactive) | 14.8% (inactive) |
| O=C(COc1cccc(Oc2ccccc2)c1)Nc1ncccn1 | 739 | 3.1% (inactive) | 12.8% (inactive) | 103 | -25.1% (inactive) | 111 | -0.609 (inactive) | -1.1e-05 (inactive) | 0.00604 (inactive) | 4.77% (inactive) | 4.74% (inactive) |
